aGal spleen mod – inhibitors or activators of human alpha-galactosidase in spleen homogenate | human spleen homogenate, 4MU-alpha-Gal fluorescence, 40 min | Potency, µM (highest dose often 80 µM), for the others: at the top dose activity change, negative = inhibition, usual class: inhibitors | 240,000 compounds, 0.008% hits | AID 2107;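 further: potency means the concentration at half of the fitted maximal effect; 0% = enzyme with vehicle and -100% = no enzyme basal signal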
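Human spleen homogenate (1 ug) as enzyme source, 4-methylumbelliferyl-alpha-D-galactopyranoside 1 mM final, citrate/phosphate pH 5.0 with 0.01% Tween-20. Compounds 40 min at 37C, NaOH/glycine stop; fluorescence Ex 365/Em 440, Hill-fit AC50.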
GLA inh pH 4.5 – inhibitors of human alpha-galactosidase A at pH 4.5 | purified enzyme, 4-MU-alpha-Gal fluorescence, pH 4.5 | activity change, negative = inhibition, % at 105 µM | AID 1467 | P06280 | 230,000 tested, under 10 active;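 further: 0% = full activity with enzyme and -100% = basal without enzyme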
HTT aggregate – inhibitors of mutant huntingtin aggregate formation in PC12 cells | 220,000 compounds, 1.1% hits | PC12 HttQ103-GFP aggregates, Acumen cytometry, 40 h | AID 1688 | Potency, µM (highest dose often 46.1 µM), without a hit: at the top dose activity change, negative = inhibition, most hits filed as inhibitors; further: potency means the concentration at half of the fitted maximal effect; on the % scale 0 is the no-effect control and ±100 the full control effect; nearly all actives have a fitted effect of over 60% in size
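Using laser scanning cytometry, GFP-positive aggregates were counted after lysis of PC12 cells induced with 100 nM tebufenozide to express HTT exon 1 Q103–GFP. Compounds were tested in titration.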
HTT cytoprotect – protects HTT-Q103 PC12 cells, measured by ATP; Potency, µM (top dose mostly 56.4 µM), for the others: cytoprotection (ATP increase), usual class: activators; 230,000 compounds, 0.14% hits; PC12 HTT-Q103 induced, cytoprotection, ATP luminescence, 40 h; AID 1471; further: potency means the concentration at half of the fitted maximal effect; % of control where 0% means no effect; nearly all actives have a fitted effect of over 45% in size
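Huntington model: PC12 line, ecdysone-inducible HTTQ103 exon1–GFP, tebufenozide 100 nM. Test articles in a dose series. Endpoint luminescence from cellular ATP.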
PKM2 act – PKM2 (human) enzyme activation | P14618 | purified PKM2, Kinase-Glo ATP luminescence, activation; response scale: 0% is enzyme alone, no compound | Potency, µM (series often up to 57.5 µM), without a hit: top-dose activation, actives largely listed as activators | 260,000 compounds, 0.34% hits; further: potency means the concentration at half of the fitted maximal effect; on the % scale 0 is the no-effect control and ±100 the full control effect; nearly all actives have a fitted effect of over 55% in size
Target sequence (P14618 whole entry, looked up): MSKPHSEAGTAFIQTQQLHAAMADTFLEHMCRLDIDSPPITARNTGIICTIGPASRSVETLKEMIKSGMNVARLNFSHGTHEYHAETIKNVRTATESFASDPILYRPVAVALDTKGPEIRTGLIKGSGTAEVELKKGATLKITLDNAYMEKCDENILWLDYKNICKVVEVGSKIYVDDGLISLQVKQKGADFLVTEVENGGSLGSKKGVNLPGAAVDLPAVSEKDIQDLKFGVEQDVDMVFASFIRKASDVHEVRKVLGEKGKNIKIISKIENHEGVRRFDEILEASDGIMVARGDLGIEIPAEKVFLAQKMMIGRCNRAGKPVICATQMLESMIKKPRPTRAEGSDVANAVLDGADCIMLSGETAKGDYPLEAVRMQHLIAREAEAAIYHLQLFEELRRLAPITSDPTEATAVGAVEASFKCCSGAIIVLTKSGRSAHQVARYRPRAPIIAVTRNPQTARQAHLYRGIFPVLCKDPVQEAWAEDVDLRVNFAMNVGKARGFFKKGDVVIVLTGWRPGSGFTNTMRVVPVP
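Purified hPK-M2 (>95%) run at intermediate activity with 0.1 mM ADP and 0.5 mM PEP in 50 mM imidazole pH 7.2, KCl, MgCl2; 1 h room temperature. ATP formed read by Kinase-Glo luminescence; normalized to uninhibited and no-enzyme controls.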
Active calls of the source: *; ? = inconclusive; . = no result shown; ! = not confirmed by another sample; [ ] = another dose, or the depositor's remark. An excerpt weighted towards active compounds, which were near 1.2% of everything screened. The call rests on the fitted dose curve; in most records, active means well fitted curve in the direction sought with a large enough effect; inconclusive means small, poorly fitted or top-dose-only effect, or another doubt; inactive means no such curve, though single readings can be large; an effect the other way counts as inactive or inconclusive.

SMILES	aGal spleen mod	GLA inh pH 4.5	HTT aggregate	HTT cytoprotect	PKM2 act
COC(=O)C/C=C\[C@@H](C)[C@@H](/C=N\O[C@@H](C)c1cn([C@H]2COC[C@H]2O)nn1)OC	11%[17.5 µM]	.	.	?	.
CN(NC(=O)c1cccc(Cl)c1)c1nc(-c2ccccc2)nnc1C(F)(F)F	-1%	4	1µM*	.	-3%
O=C(O)c1ccc(NC2=C/C(=N/S(=O)(=O)c3ccccc3)c3ccccc3C2=O)cc1	-4%	5[21.1 µM]	16µM*	-180%	-14%
CC(C)C[C@H](NC(=O)[C@@H](N)Cc1ccccc1)C(=O)N[C@@H](Cc1ccccc1)C(=O)N[C@@H](CCC(N)=O)C(=O)N1CCC[C@H]1C(=O)N[C@@H](CCC(N)=O)C(=O)N[C@@H](CCCN=C(N)N)C(=O)N[C@@H](Cc1ccccc1)C(N)=O	-3%	.	.	.	.
COc1ccc(S(=O)(=O)N2CCN(C(=O)COc3ccccc3)CC2)cc1	-3%	-10	0%[9.22 µM]	2%[10 µM]	14µM*
CC(C)(C)c1ccc(C(=O)NCCCN2CCN(CCCNC(=O)c3ccc(C(C)(C)C)cc3)CC2)cc1	3%	?	7.1µM*	-54%[10 µM]	-14%
Cc1noc(C)c1C(=O)N1CCC2(CC1)CN(C(=O)Nc1cccc(F)c1)C2	-8%	.	.	-2%	.
c1nc2sc3c(c2c2nnnn12)CCCC3	-7%	-12	10µM*	6%[1.9 µM]	-1%
O=C(NC(=S)NNC(=O)c1cccs1)c1ccco1	-16%	-6	11µM*	-77%	-13%
Cc1cccc(C(=O)N2CCN(c3ccc(C(F)(F)F)cn3)CC2)c1C	4%	4	16µM*	-3%	-1%
Cc1cc2c(cc1C)C(=O)NC(C)(C)C2	6%	3	10µM*	-3%	-2%
OC(C#Cc1ccccn1)c1cccs1 (configuration not stated)	-11%	-3	5µM*	6%	?
CNC(=O)c1ccsc1NC(=O)c1ccc(S(=O)(=O)N2CCCc3ccccc32)cc1	-1%	8	2%	.	-2%
CCCn1nnnc1SCC(=O)NCc1ccc2c(c1)OCO2	10%	2	0.016µM*	-8%[10 µM]	-9%
O=[N+]([O-])c1ccc(/C=N/n2c(C3CCCCC3)n[nH]c2=S)cc1	-6%	-7	1%	-11%	2%
COc1ccc(S(=O)(=O)N(C(C)=O)c2ccc(OC(C)=O)c3ccccc23)cc1[N+](=O)[O-]	-6%	?	6.3µM*	-4%[10 µM]	?
CCCC(Oc1ccc(Br)cc1)c1nc2c3cc(OC)c(OC)cc3nc(=S)n2[nH]1 (configuration not stated)	3%	-7	?	?	5%
Cc1ccc(S(=O)(=O)N2CCN(C(=O)CCn3nc(C)c(C)c3C)CC2)cc1	.	.	.	.	14µM*
CN(C)S(=O)(=O)c1ccc(C(=O)NCc2cccs2)cc1	-6%	-2	-8%	-5%	6.3µM*
CCc1ccc(CCC(=O)Nc2ncc(Cc3ccccc3Cl)s2)o1	-3%	5	-1%	-72%[10 µM]	14µM*
CCN1C(=O)c2cccc3c(S(=O)(=O)Nc4ncccc4C)ccc1c23	10%	-5	3%	-26%	11µM*
C=CC[n+]1c(-c2ccc(OC)c(OC)c2)csc1NNC(=O)Nc1ccccc1	5%	0	13µM*	-26%	-12%
O=C(CCl)N1CCN(S(=O)(=O)c2ccc3ccccc3c2)CC1	.	.	.	.	13µM*
CC(C)c1onc(C(=O)NC(C)c2ccccc2)c1[N+](=O)[O-] (configuration not stated)	9%	1	4.5µM*	-41%	-14%
CCOC(=O)/C=C1/N(C)c2ccccc2C1(C)C	-3%	8	-8%[9.22 µM]	-8%[10 µM]	0%
SMILES	aGal spleen mod	GLA inh pH 4.5	HTT aggregate	HTT cytoprotect	PKM2 act
CN=C1C=CC(=C(c2ccc(N(C)C)cc2)c2ccc(N(C)C)cc2)C=C1	.	.	8.9µM*	-99%	.
O=C(NCc1ccc(F)cc1)N1CCN(S(=O)(=O)c2ccccc2F)CC1	.	.	.	.	11µM*
c1ccc(CSc2ncnc3ccccc23)cc1	6%	1	?	-10%	23%
Cc1ccc(Cn2cccc2/C=C2/C(=N)N3C=CSC3=NC2=O)cc1	1%	1	6%	?	2%
COc1cccc(-n2nc(C#N)c(Cl)cc2=O)c1	8%	4	3.5µM*	-173%	4%
COc1ccc(OC)c(C2=Nn3c(nnc3-c3ccc(OC)c(OC)c3)SC2)c1	-4%	.	.	.	.
C[C@H]1[C@@H](OC(=O)CCC(=O)O)OC2OC3(C)CC[C@H]4[C@H](C)CC[C@@H]1[C@@]24OO3 (some centres not stated)	.	.	3.2µM*	-97%	.
O=C(Nc1ccccc1)Nc1ccc2snnc2c1	1%	1	11µM*	-14%[10 µM]	4%
Cc1ccc(-c2csc(Nc3ccc(S(N)(=O)=O)cc3)n2)o1	1%	-5	-9%	7%	10µM*
Cc1ccc2nc(NC(=O)CN3CCOCC3)sc2c1	-23%	-4	3.2µM*	-23%	-9%
Cc1cc(O)c(S(=O)(=O)c2ccccc2)c(C)c1NS(=O)(=O)c1ccccc1	.	.	.	.	1%
O=C(O)CCCN1C(=O)/C(=C/c2ccc(-c3nc4ccccc4s3)o2)SC1=S	1%	-18	18%	26%[10 µM]	-2%
O=C(/C=C1\C(=O)Nc2ccccc21)/C=C1\C(=O)Nc2ccccc21	2%	-7	-7%[9.22 µM]	21%[10 µM]	1.4µM*
CCCCCCCC/C=C\CCCCCCCCN	.	.	0%	-8%	.
Cc1cc(=O)[nH]c(Nc2cccc(C(F)(F)F)c2)n1	15%	0	11µM*	11%	-11%
Cn1c2ccccc2c2cc(C(=O)NNC(=O)CCl)sc21	-7%	-13	16µM*	-35%	1%
CCCNC(=O)c1cc(SC)ccc1Cl	7%	-5	-3%	16%	-9%
